Measurements reported in PubChem BioAssay (NCI).
The panel holds about 79,000 compounds, 15% with a hit somewhere; the sample as a whole holds those more often. Active and inactive are the calls of the source. Cut-off read from the data, not from the text of the source: active = growth inhibition above about 70%; inactive = the rest.

Assays:
[1] = NCI Yeast Anticancer Drug Screen. Data for the wt2 strain (AID 169);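 note: 0% = growth of vehicle-treated yeast cultures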; settings: S. cerevisiae wt2 strain growth inhibition, active compounds read high
Procedure, shortened: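 Compound exposure of yeast; growth compared with vehicle controls; inhibition reported.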

[2] = NCI Yeast Anticancer Drug Screen. Data for the mlh1 strain (AID 171);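 note: 0% = growth of vehicle-treated control cultures of the same strain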; settings: S. cerevisiae mlh1 strain growth inhibition, active compounds read high
Procedure, shortened: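 Compounds are applied to a genetically altered yeast strain, and its growth is compared with that of vehicle-treated cultures to give percent inhibition.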

[3] = NCI Yeast Anticancer Drug Screen. Data for the sgs1 strain (AID 173);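 note: 0% = growth of vehicle-only control cultures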; settings: S. cerevisiae sgs1 mutant, active compounds read high
Procedure, shortened: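 Compounds applied to genetically altered yeast; growth compared with vehicle-treated cultures to give % inhibition.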

[4] = NCI Yeast Anticancer Drug Screen. Data for the mlh1 rad18 strain (AID 175); settings: S. cerevisiae mlh1 rad18 strain growth inhibition, active compounds read high
Procedure, shortened: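 Cells of a genetically altered yeast strain, deficient in DNA damage repair, were treated with compound. Their growth was then compared with that of vehicle-treated cultures to give inhibition.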

[5] = NCI Yeast Anticancer Drug Screen. Data for the rad18 strain (AID 177); settings: S. cerevisiae rad18 mutant growth inhibition, active compounds read high
Procedure, shortened: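 Compounds are applied to a repair-deficient yeast strain, and growth is compared with that of vehicle-treated cultures to give percent inhibition.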

[6] = NCI Yeast Anticancer Drug Screen. Data for the rad52 strain (AID 147);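 note: 0% = growth of vehicle-treated control cultures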; settings: S. cerevisiae rad52 mutant growth inhibition, active compounds read high
Procedure, shortened: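 DNA repair-defective yeast; compound exposure; growth scored against vehicle controls.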

[7] = NCI Yeast Anticancer Drug Screen. Data for the wt1 strain (AID 149);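 note: 0% = growth of vehicle-treated wt1 cultures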; settings: S. cerevisiae wt1 strain (SPY 50644) growth inhibition, active compounds read high
Procedure, shortened: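 Yeast wt1 strain exposed to compounds; growth inhibition measured relative to vehicle-treated controls.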

[8] = NCI Yeast Anticancer Drug Screen. Data for the rad50EPP+ strain (AID 151);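 note: 0% = growth of vehicle-treated control cultures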; settings: S. cerevisiae rad50 mutant strain, active compounds read high
Procedure, shortened: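 rad50EPP+ yeast treated with test compounds. Readout: growth vs vehicle control.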

[9] = NCI Yeast Anticancer Drug Screen. Data for the mgt1 strain (AID 153); settings: S. cerevisiae mgt1 mutant growth inhibition, active compounds read high
Procedure, shortened: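 Growth inhibition relative to vehicle controls was scored for the mgt1 yeast strain after compound exposure.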

[10] = NCI Yeast Anticancer Drug Screen. Data for the rad50 strain (AID 155);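 note: 0% = growth of vehicle-only cultures of the same strain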; settings: S. cerevisiae rad50 strain growth inhibition, active compounds read high
Procedure, shortened: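 Yeast carrying a defined DNA repair defect were exposed to test compounds, and growth was compared with vehicle-treated controls to give percent inhibition.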

[11] = NCI Yeast Anticancer Drug Screen. Data for the mec2-1 strain (AID 157); settings: S. cerevisiae mec2-1 strain, active compounds read high
Procedure, shortened: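 Growth inhibition is read against vehicle-treated controls after compound exposure of the mec2-1 yeast strain, which is defective in DNA damage repair or cell cycle control.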

[12] = NCI Yeast Anticancer Drug Screen. Data for the rad14 strain (AID 159);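 note: 0% = growth of vehicle-treated control cultures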; settings: S. cerevisiae rad14 strain growth inhibition, active compounds read high
Procedure, shortened: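 Yeast cells carrying a defined DNA-repair defect were exposed to compounds, and growth inhibition was calculated relative to vehicle-treated control cultures.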

[13] = NCI Yeast Anticancer Drug Screen. Data for the sgs1 mgt1 strain (AID 161);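 note: 0% = growth of cultures given vehicle only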; settings: S. cerevisiae sgs1 mgt1 strain, active compounds read high
Procedure, shortened: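 Growth of a repair-deficient yeast mutant was monitored after compound treatment and expressed as inhibition relative to vehicle-treated cultures.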

[14] = NCI Yeast Anticancer Drug Screen. Data for the CLN2oe strain (AID 163);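 note: 0% = growth of vehicle-only control cultures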; settings: S. cerevisiae CLN2oe strain, active compounds read high
Procedure, shortened: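 Compound-treated yeast; growth vs vehicle ctrl = % inhibition. Genetically altered strain (cell-cycle control).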

[15] = NCI Yeast Anticancer Drug Screen. Data for the cln2 rad14 strain (AID 165);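 note: 0% = growth equal to vehicle treated cultures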; settings: S. cerevisiae cln2 rad14 strain, active compounds read high
Procedure, shortened: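 Growth inhibition, relative to vehicle-treated controls, is the read-out. The test organism is a yeast strain with defined genetic alterations, cln2 rad14.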

[16] = NCI Yeast Anticancer Drug Screen. Data for the bub3 strain (AID 167); settings: S. cerevisiae bub3 mutant strain, active compounds read high
Procedure, shortened: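 Compounds were applied to a genetically altered yeast strain carrying a cell-cycle control defect. Growth inhibition was scored against vehicle-treated controls.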

[17] = at 5.0 µM (retest, dose inferred, filed as 0.5)
[18] = at 50.0 µM (retest, dose inferred, filed as 5.0)

Measured: growth inhibition

N#CC(=S)Nc1cccc(Cl)c1
inactive: [1]; at 1.2 µM 2% | [1]; at 3.7 µM 5% | [1]; at 11.0 µM -22% | [1]; at 33.0 µM 31% | [2]; at 1.2 µM 2% | [2]; at 3.7 µM 7% | [2]; at 11.0 µM 26% | [2]; at 33.0 µM 43% | [3]; at 1.2 µM 2% | [3]; at 3.7 µM 7% | [3]; at 11.0 µM 24% | [3]; at 33.0 µM 43% | [4]; [17] 64% | [5]; at 1.2 µM 1% | [5]; at 3.7 µM 12% | [5]; at 11.0 µM 23% | [5]; at 33.0 µM 37% | [5]; at 100.0 µM 58%
active: [1]; at 100.0 µM 94% | [2]; at 100.0 µM 78% | [3]; at 100.0 µM 70% | [4]; [18] 86% | [4]; at 50.0 µM 88.4%

NCc1c(O)ccc2ccccc12
active: [6]; at 100.0 µM 99% | [7]; at 33.0 µM 90% | [7]; at 100.0 µM 99% | [8]; at 100.0 µM 88% | [9]; at 33.0 µM 98% | [9]; at 100.0 µM 99% | [10]; at 33.0 µM 92% | [10]; [18] 83% | [10]; at 50.0 µM 89.2% | [10]; at 100.0 µM 98% | [11]; at 100.0 µM 99% | [12]; at 33.0 µM 99% | [12]; at 100.0 µM 99% | [13]; [18] 74% | [13]; at 50.0 µM 85.9% | [14]; at 100.0 µM 98% | [16]; at 33.0 µM 79% | [16]; at 50.0 µM 93.7% | [16]; at 100.0 µM 98% | [1]; at 11.0 µM 70% | [1]; at 33.0 µM 99% | [1]; at 100.0 µM 99% | [2]; at 33.0 µM 96% | [2]; at 100.0 µM 98% | [4]; [18] 83% | [4]; at 50.0 µM 94% | [5]; at 33.0 µM 87% | [5]; at 100.0 µM 99%
inactive: [6]; at 1.2 µM -17% | [6]; at 3.7 µM -11% | [6]; at 11.0 µM -1% | [6]; at 33.0 µM 64% | [7]; at 1.2 µM 8% | [7]; at 3.7 µM 11% | [7]; at 11.0 µM 27% | [8]; at 1.2 µM -5% | [8]; at 3.7 µM -18% | [8]; at 11.0 µM 10% | [8]; at 33.0 µM 52% | [9]; at 1.2 µM -2% | [9]; at 3.7 µM -7% | [9]; at 11.0 µM 3% | [10]; at 1.2 µM -11% | [10]; at 3.7 µM -10% | [10]; [17] -150% | [10]; at 11.0 µM 2% | [11]; at 1.2 µM -3% | [11]; at 3.7 µM -1% | [11]; [17] -46% | [11]; at 11.0 µM 4% | [11]; at 33.0 µM 25% | [11]; [18] -15% | [11]; at 50.0 µM 47.5% | [12]; at 1.2 µM -3% | [12]; at 3.7 µM 5% | [12]; at 11.0 µM 49% | [13]; [17] -60% | [14]; at 1.2 µM -6% | [14]; at 3.7 µM -4% | [14]; at 11.0 µM -1% | [14]; at 33.0 µM 18% | [15]; [17] -53% | [15]; [18] -25% | [15]; at 50.0 µM 17.2% | [16]; at 1.2 µM -7% | [16]; at 3.7 µM -4% | [16]; [17] -71% | [16]; at 11.0 µM 0% | [16]; [18] 60% | [1]; at 1.2 µM 6% | [1]; at 3.7 µM 9% | [2]; at 1.2 µM -10% | [2]; at 3.7 µM -4% | [2]; at 11.0 µM 4% | [4]; [17] -138% | [5]; at 1.2 µM -6% | [5]; at 3.7 µM -6% | [5]; at 11.0 µM 7%

ClCCn1c(CCl)nc2ccc(Cl)cc21
active: [6]; at 100.0 µM 98% | [7]; at 100.0 µM 97% | [8]; at 100.0 µM 91% | [9]; at 33.0 µM 71% | [9]; at 100.0 µM 98% | [10]; at 50.0 µM 72.7% | [10]; at 100.0 µM 97% | [11]; at 33.0 µM 76% | [11]; [18] 75% | [11]; at 50.0 µM 84% | [11]; at 100.0 µM 95% | [12]; at 33.0 µM 70% | [12]; at 100.0 µM 99% | [13]; [18] 73% | [13]; at 50.0 µM 83.6% | [14]; at 100.0 µM 97% | [16]; at 50.0 µM 81.5% | [16]; at 100.0 µM 96% | [1]; at 33.0 µM 77% | [1]; at 100.0 µM 98% | [2]; at 100.0 µM 98% | [3]; at 100.0 µM 98% | [4]; [18] 75% | [4]; at 50.0 µM 79% | [5]; at 33.0 µM 78% | [5]; at 100.0 µM 98%
inactive: [6]; at 1.2 µM -34% | [6]; at 3.7 µM -41% | [6]; at 11.0 µM -8% | [6]; at 33.0 µM 69% | [7]; at 1.2 µM -52% | [7]; at 3.7 µM -61% | [7]; at 11.0 µM -53% | [7]; at 33.0 µM 52% | [8]; at 1.2 µM -12% | [8]; at 3.7 µM 6% | [8]; at 11.0 µM 9% | [8]; at 33.0 µM 48% | [9]; at 1.2 µM -29% | [9]; at 3.7 µM -32% | [9]; at 11.0 µM -16% | [10]; at 1.2 µM -20% | [10]; at 3.7 µM -11% | [10]; [17] 19% | [10]; at 11.0 µM -3% | [10]; at 33.0 µM 63% | [10]; [18] 54% | [11]; at 1.2 µM -27% | [11]; at 3.7 µM -49% | [11]; [17] 18% | [11]; at 11.0 µM -10% | [12]; at 1.2 µM -8% | [12]; at 3.7 µM 0% | [12]; at 11.0 µM 10% | [13]; [17] 18% | [14]; at 1.2 µM 4% | [14]; at 3.7 µM 8% | [14]; at 11.0 µM 34% | [14]; at 33.0 µM 58% | [15]; [17] 7% | [15]; [18] 7% | [15]; at 50.0 µM 41.2% | [16]; at 1.2 µM -20% | [16]; at 3.7 µM -25% | [16]; [17] 13% | [16]; at 11.0 µM -15% | [16]; at 33.0 µM 60% | [16]; [18] 46% | [1]; at 1.2 µM -10% | [1]; at 3.7 µM -13% | [1]; at 11.0 µM 8% | [2]; at 1.2 µM -30% | [2]; at 3.7 µM -31% | [2]; at 11.0 µM -18% | [2]; at 33.0 µM 67% | [3]; at 1.2 µM -19% | [3]; at 3.7 µM -31% | [3]; at 11.0 µM 10% | [3]; at 33.0 µM 60% | [4]; [17] 26% | [5]; at 1.2 µM -29% | [5]; at 3.7 µM -14% | [5]; at 11.0 µM 30%
